Compound activity (PubChem)
Apoferritin bind = qHTS Assay for Identification of Novel General Anesthetics; apoferritin/1-aminoanthracene competitive binding, fluorescence; hit rate 0.074% among 350,000; Potency, µM (highest dose often 77.5 µM), for inactives: at the top dose activity change, negative = displacement, hits mostly inhibitors; further: on the % scale 0 is the no-effect control and ±100 the full control effect; nearly all actives have a fitted effect of over 20% in size
Target sequence (P02791 2-175 limits assumed): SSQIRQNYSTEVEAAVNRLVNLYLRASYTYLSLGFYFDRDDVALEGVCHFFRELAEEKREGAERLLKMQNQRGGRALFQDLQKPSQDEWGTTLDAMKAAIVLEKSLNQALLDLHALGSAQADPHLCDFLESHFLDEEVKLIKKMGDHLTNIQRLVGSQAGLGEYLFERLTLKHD
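Probe: 1-aminoanthracene (50% saturated, PBS). Protein: horse-spleen apoferritin, 10 uM. Incubation: 10 min, room temperature. Detection: 380 nm excitation, 535 nm emission. Analysis: normalized response, four-parameter Hill.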
TGFb SMAD3 inh = qHTS for Inhibitors of TGF-b | hit rate 1.2% among 410,000 | Potency, µM (titrated, usually from 46.1 µM), without a hit: at the highest dose activity, negative = inhibition, most hits filed as inhibitors | HepG2 CAGA-GFP TGF-b/SMAD3 reporter, GFP fluorescence, 18 h; TGF-beta stimulated, 500 pg/mL final; further: on the % scale 0 is the no-effect control and ±100 the full control effect; nearly all actives have a fitted effect of over 65% in size
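Inhibition of TGF-beta-driven CAGA-GFP reporter expression in HEPG2 cells is measured by cellular GFP fluorescence after 18 h stimulation with 500 pg/mL recombinant TGF-beta in 1% FBS medium at 37 degrees C.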
HepG2 tox = qHTS for Inhibitors of TGF-b: Cytotox Counterscreen; hit rate 0.76% among 410,000; HepG2 CAGA-GFP viability, ATP luminescence, 18 h; AID 588856, 2011; Potency, µM (highest dose often 46.1 µM), for inactives: at the top dose activity change, negative = cytotoxicity, hits mostly cytotoxic
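CellTiter-Glo luminescence gave cytotoxicity after 18 hours at 37 degrees C. The cells were HepG2 CAGA-GFP in 1% FBS DMEM, stimulated with 500 pg/mL TGF-beta after compound addition. %Activity was normalised to no-cell wells (complete cell-killing) and DMSO (no toxicity), and curves were fitted and classified.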
S2 tox = Viability Counterscreen for Primary qHTS for Inhibitors of ATXN expression; S2 cells (HEK-293 line with an ATXN2-luciferase reporter) viability, CellTiter-Fluor protease fluorescence, 24 h; Potency, µM (top dose mostly 56.7 µM), most hits filed as cytotoxic; hit rate 0.49% among 400,000; further: nearly all actives have a fitted effect of over 40% in size
ATXN2 expr inh = Primary qHTS for Inhibitors of ATXN expression; HEK-293 ATXN2-luciferase reporter, luminescence, 24 h; Potency, µM (series often up to 57 µM), inactives show at the top dose activity change, negative = inhibition, most hits filed as inhibitors; hit rate 0.72% among 360,000; AID 1745845, 2022; further: on the % scale 0 is the no-effect control and ±100 the full control effect; nearly all actives have a fitted effect of over 55% in size
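ATXN2-luciferase reporter cells (luciferase flanked by upstream and downstream ATXN2 gene portions) were treated 24 h at 37 °C with compounds at up to 57 uM. SteadyGlo luminescence gave expression; GF-AFC fluorescence gave viability.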
* = called active by the depositor; i = inactive; ? = inconclusive; . = no result given; ! = not confirmed by another sample; [ ] = remark or other dose. Hits are enriched below; roughly 2.4% of the tested compounds scored in any of these assays. The call rests on the fitted dose curve; in most records, active means well fitted curve in the direction sought with a large enough effect; inconclusive means small, poorly fitted or top-dose-only effect, or another doubt; inactive means no such curve, though single readings can be large; an effect the other way counts as inactive or inconclusive. Potency means the concentration at half of the fitted maximal effect.

SMILES	Apoferritin bind	TGFb SMAD3 inh	HepG2 tox	S2 tox	ATXN2 expr inh
Cc1ccc(-c2csc(=Nc3ccccc3)n2CCCO)cc1	-7.9%	7.08µM*	-67.6%	?	?
Cc1ccc(-n2cc(CNCCCn3ccnc3C)c(-c3ccc(F)cc3)n2)cc1	-13.1%	?	12.6µM*	?	-21.9%
Clc1ccc2c(NCCNC3CCCCC3)ccnc2c1	.	?	12.6µM*	.	2.24µM*
COc1cccc(/C=N/NC(=O)c2cc3c(OC)ccc(OC)c3[nH]2)c1O	93.6%	?	0.3%	i	.
CCN1CCC(N(Cc2ccc3c(c2)OCO3)C(=O)Nc2ccc(Br)c(C)c2)CC1	-7.4%	?	-94.5%	?	25.1µM*
CNC1=C(Br)C(=O)c2ccncc2C1=O	2.1%	.	.	.	.
CC/C(=N\NC(=O)OC)c1ccc(OC(F)F)cc1	1.3%	3.0%	10µM*	i	-19.6%
O=C(CC1N=C2c3ccccc3N=C(SCC(=O)Nc3ccc(F)cc3)N2C1=O)NCc1ccc2c(c1)OCO2 (stereo not drawn)	-22.3%	?	-17.6%	?	23.3%
COC(=O)Cc1ccc(NC(=O)c2ccc(C(C)(C)C)cc2)cc1	-19.2%	8.9%	-29.8%	i	0.794µM*
COc1cc(/C=C2\SC(=S)N(NC(=O)c3ccc(O)cc3)C2=O)ccc1O	-0.7%	35.5%	-4.1%	.	19.9%
CCC1CN(C(=O)N2CCC(C(=O)NCc3cccc(OC)c3OC)CC2)c2cc(C)ccc2O1 (stereo not drawn)	-9.7%	11.2µM*!	-18.2%	i	-6.9%
COc1ccc(CNC(=O)C2Cc3c(-c4ccccc4)ccnc3O2)cc1OC (stereo not drawn)	.	2.4%	4.9%	i	-2.1%
COc1ccc(CN2CCC(C(=O)NC(C)c3cccc4ccccc34)CC2)cc1 (stereo not drawn)	.	8.9%	-13.5%	i	0.0%
Cc1ccc(NC(=O)c2ccccc2NS(=O)(=O)c2ccc(Cl)s2)cc1	-5.2%	?	-69.1%	i	?
CCOc1ccc(NC(=O)c2nc(S(=O)(=O)Cc3ccccc3)ncc2Cl)cc1	.	11.2µM*	11.2µM*	.	.
Cc1nc2ccc(NC(=O)c3ccc(S(=O)(=O)N(C)c4ccccc4)cc3)cc2s1	4.0%	?	0.9%	?	29.9µM*
C(C#CCN1CCOCC1)#CCN1CCOCC1	.	-8.3%	-6.1%	i	24.5%
O=C(Nc1ccc(NC(=O)c2ccc([N+](=O)[O-])o2)cc1Cl)c1ccco1	4.3%	8.5%	-27.1%	i	0.8%
CC(=O)OCC(NC(=O)C(COCc1ccccc1)NC(=O)OC(C)(C)C)C1OC(n2ccc(=O)[nH]c2=O)C(OC(C)=O)C1OC(C)=O (stereo not drawn)	0.7%	-11.4%	-1.8%	.	.
COc1ccc(NC(=O)Nc2ccc3c(c2)C(=O)N([C@@H](C)CO)C[C@@H](C)[C@@H](CN(C)S(=O)(=O)c2cccs2)O3)cc1	.	5.8%	-19.3%	i	9.3%
O=S(=O)(Nc1ccc(F)cc1Cl)c1ccc(-c2cnc(C3CC3)o2)cc1	?	14.1µM*	-53.6%	i	.
O=C(OCCF)N1CCN(/[N+]([O-])=N/Oc2ccc([N+](=O)[O-])cc2[N+](=O)[O-])CC1	.	8.91µM*	20µM*	.	.
COc1ccc(-c2nc3ccc(C)cn3c2Cc2ccc(C)cc2)cc1OC	.	?	-25.4%	.	-14.4%
COc1ccc2ccc3c(c2c1)N=C[C@]1(O3)N(C)c2ccccc2C1(C)C	5.6%	?	6.31µM*	i	-16.4%
CN(Cc1ccccc1F)c1nc(-c2cccnc2)nc2ccccc12	-8.2%	-18.0%	-2.5%	i	-16.5%
SMILES	Apoferritin bind	TGFb SMAD3 inh	HepG2 tox	S2 tox	ATXN2 expr inh
CCCCCc1c2c(cc(O)c1C(=O)O)OC(=O)c1c(cc(OC)cc1C(=O)CCCC)O2	-8.7%	20µM*	-68.7%	.	?
C/C(Cn1nnc([N+](=O)[O-])n1)=N\NC(=O)c1ccc(Cl)c(Cl)c1	-18.5%	10µM*	14.1µM*	?	?
CCn1c(=O)c([N+](=O)[O-])c(Cl)c2ccccc21	-5.2%	?	-57.0%	35.5µM*	-5.3%[11.3 µM]
O=C(/C=C/c1ccc([N+](=O)[O-])cc1)c1ccccc(=O)c1O	.	3.16µM*	-31.1%	.	?
COc1cc(/C=C\C(=O)N2CCC=CC2=O)cc(OC)c1OC	-6.0%[29.3 µM]	.	.	?	.
CCCn1c(=O)c2sccc2n2c(CCCC(=O)Nc3ccc(Oc4ccccc4)cc3)nnc12	?	17.8µM*	-39.8%	.	.
CC1CCc2c(sc(NC(=O)CCCOc3ccc(C(C)(C)C)cc3)c2C(N)=O)C1 (stereo not drawn)	-7.2%	5.8%	0.2%	i	4.6%
CC(C)(C)OC(=O)NS(=O)(=O)Nc1ccccc1Br	?	6.3%	1.6%	.	.
Clc1ccc(CN2CCc3c([nH]c4ccccc34)C2)cc1Cl	1.5%	17.8µM*	-116.0%	?	.
Oc1ccccc1N=Nc1ccccc1O	-19.2%	?	-31.2%	0.891µM*	.
CNC(=O)c1sc(N2N=C3/C(=C\c4ccccc4)CCCC3C2c2ccccc2)nc1C (stereo not drawn)	.	1.8%	-17.1%	.	?
CC(C)n1c(=O)c2ccccc2n1CC(=O)N1CCOCC1	.	.	.	i	9.2%
Cn1cnc([N+](=O)[O-])c1Cl	8.8%	9.2%	-3.1%	?	38.4%
CC(C)(C)n1ncc2c(=O)n(Cc3cc(Cl)ccc3Cl)cnc21	.	-7.5%	-5.5%	.	.
CCC(C)NC(=O)c1ccc2c(c1)N=C(C)c1cc(C)ccc1S2 (stereo not drawn)	-6.4%	7.08µM*	-22.0%	?	-19.1%
Nc1ccc(/C=C/c2ccc3ncccc3c2)cc1	2.9%	?	7.08µM*!	i	.
Nc1nc2c(s1)CCc1c-2cnn1-c1ccccc1	?	17.8µM*	-120.7%	?	.
O=C1c2cccc3cc([N+](=O)[O-])cc(c23)C(=O)N1c1nncs1	.	3.7%	-42.1%	i	5.0%
CCOC(=O)[C@@H]1[C@H]2COc3ccccc3[C@@H]2N2C(=O)N(c3cccc(F)c3)C(=O)[C@]12C	.	-2.9%	1.6%	i	2.9%
Cc1nc2ccccc2n1/N=C/c1ccc([N+](=O)[O-])o1	.	11.2µM*	-106.2%	i	?
CC(C)CCNC(=O)C1CCN(C(=O)c2cc3sccc3n2Cc2ccc(Cl)cc2)CC1	73.5%	6.31µM*	-20.9%	.	.
Cc1cc2c(cc1C)CSC(c1ccccc1O)SC2	?	15.8µM*	-105.4%	?	-23.3%
